# Test results: PubChem BioAssay (NCATS)
# Results filed as inconclusive are left out. Entries that show only a call come without a potency. The source made the active and inactive calls. Calls follow the shape of the dose curve; as a rule, active = well fitted inhibition curve with a large enough effect; inconclusive = small, poorly fitted or top-dose-only effect; inactive = flat fitted curve, though single readings scatter.
# Key:
# Assay in all cases: qHTS profiling for inhibitors of Plasmodium falciparum proliferation (AID 504749); also: nearly all actives have a fitted effect of over 60% in size
# Details in all cases: P. falciparum in erythrocytes, SYBR Green DNA, 72 h; series mostly up to 28.7 µM
# CP297 = test system: CP297
# Summary of the method: (§1)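 Each compound contacts P. falciparum-infected red blood cells for 72 h at 37 C; lysis buffer (Tris, EDTA, saponin, Triton X, SYBR Green I) is added and fluorescence measured next morning; values normalized to controls.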
# CP305 = test system: CP305
# Summary of the method: as §1
# CP315 = test system: CP315
# Summary of the method: as §1
# CP325 = test system: CP325
# Summary of the method: as §1
# CP329 = test system: CP329
# Summary of the method: as §1
# CP335 = test system: CP335
# Summary of the method: as §1
# DFO2036 = test system: DFO2036
# Summary of the method: as §1
# DIV14 = test system: DIV14
# Summary of the method: as §1
# DIV17 = test system: DIV17
# Summary of the method: as §1
# DIV30 = test system: DIV30
# Summary of the method: as §1
# Dd2 = test system: Dd2
# Summary of the method: as §1
# ECU = test system: ECU
# Summary of the method: as §1
# FAB9 = test system: FAB9
# Summary of the method: as §1
# GB4 = test system: GB4
# Summary of the method: as §1
# HB3 = test system: HB3
# Summary of the method: as §1
# ICS = test system: ICS
# Summary of the method: as §1
# JCK = test system: JCK
# Summary of the method: as §1
# N140 = test system: N140
# Summary of the method: as §1
# P93_24 = test system: P93_24
# Summary of the method: as §1
# P94_40 = test system: P94_40
# Summary of the method: as §1
# Potency is read from the fitted curve at half-maximal effect.
SMILES,Potency (CP297),Potency (CP305),Potency (CP315),Potency (CP325),Potency (CP329),Potency (CP335),Potency (DFO2036),Potency (DIV14),Potency (DIV17),Potency (DIV30),Potency (Dd2),Potency (ECU),Potency (FAB9),Potency (GB4),Potency (HB3),Potency (ICS),Potency (JCK),Potency (N140),Potency (P93_24),Potency (P94_40)
Cc1cc(-c2ccc(N=Nc3ccc4c(S(=O)(=O)O)cc(S(=O)(=O)O)c(N)c4c3O)c(C)c2)ccc1N=Nc1ccc2c(S(=O)(=O)O)cc(S(=O)(=O)O)c(N)c2c1O,inactive,inactive,inactive,inactive,inactive,inactive,inactive,inactive,inactive,inactive,inactive,inactive,inactive,inactive,inactive,inactive,inactive,inactive,inactive,inactive
O=C(NNCS(=O)(=O)O)c1ccncc1,inactive,inactive,inactive,inactive,inactive,inactive,inactive,inactive,inactive,inactive,inactive,inactive,inactive,inactive,inactive,inactive,inactive,inactive,inactive,inactive
CC(C)[C@@H](N)C(=O)O,inactive,inactive,inactive,inactive,inactive,inactive,inactive,inactive,inactive,inactive,inactive,inactive,inactive,inactive,inactive,inactive,inactive,inactive,inactive,inactive
CCC(Cc1c(I)cc(I)c(O)c1I)C(=O)O (stereo unspecified),inactive,inactive,inactive,inactive,inactive,inactive,inactive,inactive,inactive,inactive,inactive,inactive,inactive,inactive,inactive,inactive,inactive,inactive,inactive,inactive
CC(CNC(=O)c1cccnc1)NC(=O)c1cccnc1 (stereo unspecified),inactive,inactive,inactive,inactive,inactive,inactive,inactive,inactive,inactive,inactive,inactive,inactive,inactive,inactive,inactive,inactive,inactive,inactive,inactive,inactive
CC/C(=C(/CC)c1ccc(OP(=O)(O)O)cc1)c1ccc(OP(=O)(O)O)cc1,inactive,inactive,inactive,inactive,inactive,inactive,inactive,inactive,inactive,inactive,inactive,inactive,inactive,inactive,inactive,inactive,inactive,inactive,inactive,inactive
CC(=O)Nc1ccc(OC(C)=O)cc1,inactive,inactive,inactive,inactive,inactive,inactive,inactive,inactive,inactive,inactive,inactive,inactive,inactive,inactive,inactive,inactive,inactive,inactive,inactive,inactive
O=P(O)(O)CP(=O)(O)O,inactive,inactive,inactive,inactive,inactive,inactive,inactive,inactive,inactive,inactive,inactive,inactive,inactive,inactive,inactive,inactive,inactive,inactive,inactive,–
NC(=O)C1c2ccccc2CCc2ccccc21,inactive,inactive,inactive,inactive,inactive,inactive,inactive,inactive,inactive,inactive,inactive,inactive,inactive,inactive,inactive,inactive,inactive,–,–,–
COC(=O)c1ccccc1O,inactive,inactive,inactive,inactive,inactive,inactive,inactive,inactive,inactive,inactive,inactive,inactive,inactive,inactive,inactive,inactive,inactive,inactive,inactive,inactive
CN1c2c(nc(N)[nH]c2=O)NCC1CNc1ccc(C(=O)NC(CCC(=O)O)C(=O)O)cc1 (stereo unspecified),inactive,inactive,inactive,inactive,inactive,inactive,inactive,inactive,inactive,inactive,inactive,inactive,inactive,inactive,inactive,inactive,inactive,inactive,inactive,inactive
FCOC(C(F)(F)F)C(F)(F)F,inactive,inactive,inactive,inactive,inactive,inactive,inactive,inactive,inactive,inactive,inactive,inactive,inactive,inactive,inactive,inactive,inactive,inactive,inactive,inactive
COc1ccc(C(=O)c2ccc(C)cc2)c(O)c1,inactive,inactive,inactive,inactive,inactive,inactive,inactive,inactive,inactive,inactive,inactive,inactive,inactive,inactive,inactive,inactive,inactive,inactive,inactive,inactive
C[Se]CC[C@H](N)C(=O)O,inactive,inactive,inactive,inactive,inactive,inactive,inactive,inactive,inactive,inactive,inactive,inactive,inactive,inactive,inactive,inactive,inactive,inactive,inactive,inactive
NCCN,inactive,inactive,inactive,inactive,inactive,inactive,inactive,inactive,inactive,inactive,inactive,inactive,inactive,inactive,inactive,inactive,inactive,inactive,inactive,inactive
COc1cc2c(cc1OC)[C@@H](Cc1cc(OC)c(OC)c(OC)c1)[N+](C)(CCCOC(=O)CC/C=C/CCC(=O)OCCC[N+]1(C)CCc3cc(OC)c(OC)cc3[C@H]1Cc1cc(OC)c(OC)c(OC)c1)CC2 (stereo partly specified),inactive,inactive,inactive,inactive,inactive,inactive,inactive,inactive,inactive,inactive,inactive,inactive,inactive,inactive,inactive,inactive,inactive,inactive,inactive,inactive
Nc1ncnc2c1ncn2CCOCP(=O)(O)O,inactive,inactive,inactive,inactive,inactive,inactive,inactive,inactive,inactive,inactive,inactive,inactive,inactive,inactive,inactive,inactive,inactive,inactive,inactive,inactive
CCCCC,inactive,inactive,inactive,inactive,inactive,inactive,inactive,inactive,inactive,inactive,inactive,inactive,inactive,inactive,inactive,inactive,inactive,inactive,inactive,inactive
O=C(O)C1=C(CSc2nnnn2CS(=O)(=O)O)CS[C@@H]2[C@H](NC(=O)[C@H](O)c3ccccc3)C(=O)N12,inactive,inactive,inactive,inactive,inactive,inactive,inactive,inactive,inactive,inactive,inactive,inactive,inactive,inactive,inactive,inactive,inactive,inactive,inactive,inactive
Cc1cccc(C)c1NC(=O)NC1=CCCN1C,inactive,inactive,inactive,inactive,inactive,inactive,inactive,inactive,inactive,inactive,inactive,inactive,inactive,inactive,inactive,inactive,inactive,inactive,inactive,inactive
CCCCO,inactive,inactive,inactive,inactive,inactive,inactive,inactive,inactive,inactive,inactive,inactive,inactive,inactive,inactive,inactive,inactive,inactive,inactive,inactive,inactive
CN=C1C=CC(=C(c2ccc(N(C)C)cc2)c2ccc(N(C)C)cc2)C=C1,1070 nM (active),953 nM (active),1070 nM (active),953 nM (active),757 nM (active),301 nM (active),398 nM (active),1510 nM (active),1510 nM (active),1690 nM (active),282 nM (active),891 nM (active),1120 nM (active),675 nM (active),1000 nM (active),398 nM (active),2510 nM (active),708 nM (active),891 nM (active),1000 nM (active)
CCOC(C)OCC,inactive,inactive,inactive,inactive,inactive,inactive,inactive,inactive,inactive,inactive,inactive,inactive,inactive,inactive,inactive,inactive,inactive,inactive,inactive,inactive
O=C(O)[C@H]1C(=CCO)O[C@H]2CC(=O)N12,inactive,inactive,inactive,inactive,inactive,inactive,inactive,inactive,inactive,inactive,inactive,inactive,inactive,inactive,inactive,inactive,inactive,inactive,inactive,inactive
NC(=O)Oc1ccc(Cc2ccccc2)cc1,inactive,inactive,inactive,inactive,inactive,inactive,inactive,inactive,inactive,inactive,inactive,inactive,inactive,inactive,inactive,inactive,inactive,inactive,inactive,inactive
CCOc1ccc(NC(=S)Nc2ccc(OCC)cc2)cc1,inactive,inactive,inactive,inactive,inactive,inactive,inactive,inactive,inactive,inactive,inactive,inactive,inactive,inactive,inactive,inactive,inactive,inactive,inactive,inactive
[O]=[Bi][O][Bi]=[O],inactive,inactive,inactive,inactive,inactive,inactive,inactive,inactive,inactive,inactive,inactive,inactive,inactive,inactive,inactive,inactive,inactive,inactive,inactive,inactive
C[C@H](O)CN(C)C,inactive,inactive,inactive,inactive,inactive,inactive,inactive,inactive,inactive,inactive,inactive,inactive,inactive,inactive,inactive,inactive,inactive,inactive,inactive,inactive
